Test results: PubChem BioAssay AID1159580 (chemical genetic matrix, 2015)
Among all 5,500 compounds or so, about 2,000 (36%) were called active. About 18% were inconclusive and are not listed. No stated cut-off is given here; in the data, active means normalized growth mostly below about 0.91 (no sharp cut-off); inconclusive means no clear call, values can overlap the other calls; inactive means mostly above about 0.92. The list shows a part of the results.

Assay: chemical genetic growth profiling, strain panel (AID 1159580);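 further: tested at 20 µM; growth read once vehicle control cultures reached saturation at 30 °C; 1 = growth at the plate median or of vehicle wells; lower values mean less growth of the strain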
Settings: growth OD

Measured: normalized growth

CC(=O)CC(c1ccccc1)c1c(O)c2ccccc2oc1=O (configuration not stated)
inactive: S. cerevisiae deletion strains, locus YJR075W, strain HOC1, hits give low values 0.981 | S. cerevisiae deletion strains, locus YKL009W, strain mrt4, hits give low values 1 | S. cerevisiae deletion strains, locus YKL068W, hits give low values 1 | S. cerevisiae deletion strains, locus YKL085W, strain MDH1 (second series), hits give low values 0.954 | S. cerevisiae deletion strains, locus YKL085W, strain MDH1, hits give low values 0.954 | S. cerevisiae deletion strains, locus YKL160W, strain elf1, hits give low values 1 | S. cerevisiae deletion strains, locus YKL190W, strain CNB1, hits give low values 1.01 | S. cerevisiae deletion strains, locus YKR001C, strain vps1, hits give low values 1.02 | S. cerevisiae deletion strains, locus YKR026C, strain gcn3, hits give low values 0.992 | S. cerevisiae deletion strains, locus YKR091W, strain srl3, hits give low values 0.995 | S. cerevisiae deletion strains, locus YLL001W, strain dnm1, hits give low values 0.993 | S. cerevisiae deletion strains, locus YLL026W, hits give low values 0.988 | S. cerevisiae deletion strains, locus YLL041C, strain sdh2, hits give low values 0.997 | S. cerevisiae deletion strains, locus YLR027C, strain aat2, hits give low values 1 | S. cerevisiae deletion strains, locus YLR039C, strain RIC1, hits give low values 0.986 | S. cerevisiae deletion strains, locus YLR058C, strain SHM2, hits give low values 1.01 | S. cerevisiae deletion strains, locus YLR102C, strain apc9, hits give low values 1.01 | S. cerevisiae deletion strains, locus YLR113W, strain HOG1, hits give low values 0.922 | S. cerevisiae deletion strains, locus YLR221C, strain rsa3, hits give low values 1.01 | S. cerevisiae deletion strains, locus YLR258W, strain gsy2, hits give low values 1 | S. cerevisiae deletion strains, locus YLR262C, strain YPT6 (second series), hits give low values 0.881 | S. cerevisiae deletion strains, locus YLR262C, strain YPT6, hits give low values 0.99 | S. cerevisiae deletion strains, locus YLR268W, strain sec22, hits give low values 1.03 | S. cerevisiae deletion strains, locus YLR320W, strain mms22, hits give low values 1.01 | S. cerevisiae deletion strains, locus YLR330W, strain CHS5, hits give low values 1 | S. cerevisiae deletion strains, locus YLR342W, strain FKS1 (second series), hits give low values 1.02 | S. cerevisiae deletion strains, locus YLR342W, strain FKS1, hits give low values 0.995 | S. cerevisiae deletion strains, locus YLR357W, strain rsc2, hits give low values 1.03 | S. cerevisiae deletion strains, locus YLR370C, strain arc18, hits give low values 0.993 | S. cerevisiae deletion strains, locus YLR371W, strain rom2, hits give low values 1.02 | S. cerevisiae deletion strains, locus YLR384C, strain iki3, hits give low values 0.986 | S. cerevisiae deletion strains, locus YLR418C, strain cdc73, hits give low values 1.06 | S. cerevisiae deletion strains, locus YML016C, strain PPZ1, hits give low values 1.01 | S. cerevisiae deletion strains, locus YML032C, strain rad52, hits give low values 1.03 | S. cerevisiae deletion strains, locus YML120C, strain ndi1, hits give low values 1 | S. cerevisiae deletion strains, locus YML124C, strain tub3, hits give low values 1.01 | S. cerevisiae deletion strains, locus YMR058W, strain fet3, hits give low values 1.01 | S. cerevisiae deletion strains, locus YMR078C, strain ctf18, hits give low values 1.02 | S. cerevisiae deletion strains, locus YMR125W, strain sto1, hits give low values 1.01 | S. cerevisiae deletion strains, locus YMR129W, hits give low values 1 | S. cerevisiae deletion strains, locus YMR205C, strain PFK2, hits give low values 1.01 | S. cerevisiae deletion strains, locus YMR223W, strain ubp8, hits give low values 1.01 | S. cerevisiae deletion strains, locus YMR231W, strain pep5, hits give low values 1 | S. cerevisiae deletion strains, locus YMR263W, strain SAP30, hits give low values 1.01 | S. cerevisiae deletion strains, locus YMR307W, strain GAS1, hits give low values 1.05 | S. cerevisiae deletion strains, locus YNL067W, strain RPL9B, hits give low values 1.01 | S. cerevisiae deletion strains, locus YNL071W, strain lat1, hits give low values 1 | S. cerevisiae deletion strains, locus YNL128W, strain TEP1, hits give low values 1.03 | S. cerevisiae deletion strains, locus YNL153C, strain GIM3, hits give low values 1 | S. cerevisiae deletion strains, locus YNL183C, strain NPR1, hits give low values 0.942 | S. cerevisiae deletion strains, locus YNL209W, strain ssb2, hits give low values 0.998 | S. cerevisiae deletion strains, locus YNL233W, strain BNI4, hits give low values 1.01 | S. cerevisiae deletion strains, locus YNL248C, strain rpa49, hits give low values 1.01 | S. cerevisiae deletion strains, locus YNL250W, strain rad50, hits give low values 1.05 | S. cerevisiae deletion strains, locus YNL271C, strain bni1, hits give low values 1.01 | S. cerevisiae deletion strains, locus YNL298W, strain CLA4, hits give low values 1.03 | S. cerevisiae deletion strains, locus YNL307C, strain MCK1, hits give low values 1.06 | S. cerevisiae deletion strains, locus YNL322C, strain KRE1 (second series), hits give low values 0.989 | S. cerevisiae deletion strains, locus YNL322C, strain KRE1, hits give low values 1.02 | S. cerevisiae deletion strains, locus YNR049C, strain mso1, hits give low values 0.995 | S. cerevisiae deletion strains, locus YNR052C, strain pop2, hits give low values 1.03 | S. cerevisiae deletion strains, locus YOL006C, strain TOP1, hits give low values 1 | S. cerevisiae deletion strains, locus YOL012C, strain htz1 1.19 | S. cerevisiae deletion strains, locus YOL147C, strain pex11, hits give low values 1.01 | S. cerevisiae deletion strains, locus YOR001W, strain rrp6, hits give low values 1.02 | S. cerevisiae deletion strains, locus YOR061W, strain CKA2, hits give low values 1.01 | S. cerevisiae deletion strains, locus YOR069W, strain VPS5, hits give low values 1 | S. cerevisiae deletion strains, locus YOR070C, strain gyp1, hits give low values 0.996 | S. cerevisiae deletion strains, locus YOR080W, strain dia2, hits give low values 1 | S. cerevisiae deletion strains, locus YOR083W, strain WHI5, hits give low values 1.01 | S. cerevisiae deletion strains, locus YOR106W, strain vam3, hits give low values 0.992 | S. cerevisiae deletion strains, locus YOR136W, strain idh2, hits give low values 1.03 | S. cerevisiae deletion strains, locus YOR144C, strain elg1, hits give low values 1.01 | S. cerevisiae deletion strains, locus YOR184W, strain ser1, hits give low values 1.04 | S. cerevisiae deletion strains, locus YOR231W, strain MKK1, hits give low values 0.983 | S. cerevisiae deletion strains, locus YOR265W, strain rbl2, hits give low values 0.984 | S. cerevisiae deletion strains, locus YOR270C, strain vph1, hits give low values 1.02 | S. cerevisiae deletion strains, locus YOR290C, strain snf2, hits give low values 1.01 | S. cerevisiae deletion strains, locus YOR316C, strain cot1, hits give low values 1.01 | S. cerevisiae deletion strains, locus YPL051W, strain arl3, hits give low values 0.994 | S. cerevisiae deletion strains, locus YPL055C, strain LGE1, hits give low values 1.05 | S. cerevisiae deletion strains, locus YPL078C, strain atp4, hits give low values 1.02 | S. cerevisiae deletion strains, locus YPL106C, strain sse1, hits give low values 1.02 | S. cerevisiae deletion strains, locus YPL240C, strain hsp82, hits give low values 1 | S. cerevisiae deletion strains, locus YPL241C, strain CIN2, hits give low values 1.01 | S. cerevisiae deletion strains, locus YPL256C, strain CLN2, hits give low values 0.955 | S. cerevisiae deletion strains, locus YPR119W, strain clb2, hits give low values 1.01 | S. cerevisiae deletion strains, locus YPR141C, strain kar3, hits give low values 1.01 | S. cerevisiae deletion strains, locus YPR163C, strain tif3, hits give low values 1.02 | S. cerevisiae deletion strains, locus YPR167C, strain met16, hits give low values 1.01 | S. cerevisiae deletion strains, strain wtn01, hits give low values 1 | S. cerevisiae strains, strain wild type, hits give low values 1.02
